Compounds with a hit are over-represented: about 3.9% of the library has one in this group of screens.
ERK AVP block = blocks ERK signaling stimulated by vasopressin; Potency, µM (top dose mostly 57.5 µM), for inactives: at the highest dose activity, negative = inhibition, actives largely listed as inhibitors; HEK293-V1b, vasopressin-stimulated pERK AlphaScreen; 0.99% of 72,000 active; AID 995; also: % is scaled to controls: 0 for no effect and ±100 for the full control effect; nearly all actives have a fitted effect of over 55% in size
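HEK293 cells stably expressing V1b receptor, seeded overnight in 1% FBS, were treated with compounds for 30 min at 37C, then stimulated 5 min with 25 nM vasopressin; phospho-ERK read by AlphaScreen SureFire after lysis.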
GBA mod = human lysosomal glucosylceramidase modulation; Potency, µM; P04062; purified enzyme, resorufin glucoside fluorescence (screen aimed at inhibitors), 20 min; 1.1% of 48,000 active; in the data active = potency below about 15 µM; inconclusive = mostly about 16 µM to 33 µM;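 also: the screen sought inhibitors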
Target sequence (P04062 whole entry, looked up): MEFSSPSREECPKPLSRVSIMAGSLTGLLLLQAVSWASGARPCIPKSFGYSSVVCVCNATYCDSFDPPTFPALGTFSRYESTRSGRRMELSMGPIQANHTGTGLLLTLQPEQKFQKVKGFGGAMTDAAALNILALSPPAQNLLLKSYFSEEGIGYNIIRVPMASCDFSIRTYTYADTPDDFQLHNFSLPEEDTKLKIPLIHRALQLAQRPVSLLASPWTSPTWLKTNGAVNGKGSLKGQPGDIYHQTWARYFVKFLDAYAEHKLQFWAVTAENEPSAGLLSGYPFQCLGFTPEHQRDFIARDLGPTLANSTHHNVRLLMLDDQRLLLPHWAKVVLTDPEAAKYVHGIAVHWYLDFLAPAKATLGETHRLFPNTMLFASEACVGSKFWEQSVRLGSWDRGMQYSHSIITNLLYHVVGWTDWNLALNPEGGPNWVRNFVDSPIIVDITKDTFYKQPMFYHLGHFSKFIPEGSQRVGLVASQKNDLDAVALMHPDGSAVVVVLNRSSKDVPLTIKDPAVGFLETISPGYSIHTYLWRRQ
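Normal human glucocerebrosidase (0.2 nM final) was assayed with resorufin β-D-glucopyranoside (30 uM final) in 50mM citric acid/KH2PO4, 10mM sodium taurocholate, 0.01% tween-20, pH 5.9. Compounds were titrated; fluorescence (Ex 548, Em 600) read after 20 min at RT.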
Luciferase inh = blocks Photinus pyralis firefly luciferase activity. 2.2% of 72,000 active. Potency, µM (top dose mostly 57.1 µM), without a hit: at the top dose activity change, negative = inhibition, usual class: inhibitors. purified firefly luciferase, luminescence, 8 min. AID 411. P08659; also: % is scaled to controls: 0 for no effect and ±100 for the full control effect; nearly all actives have a fitted effect of over 40% in size
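Firefly luciferase (PKLight detection mix) with 10 uM ATP in pH 7.2 imidazole buffer (KCl, MgCl2, Tween 20, BSA). Compounds tested across a concentration series (qHTS). Luminescence read after 8 min at ambient temperature.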
Bst PK mod = alters activity of Bacillus stearothermophilus pyruvate kinase. purified pyruvate kinase, luminescence ATP production; ribose 5-phosphate activator present at AC10. Potency, µM. 1.2% of 51,000 active. AID 361; in the data active = potency below about 11 µM; inconclusive = mostly about 12 µM to 25 µM;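 the screen sought inhibitors and activators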;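 also: scaled between full activation by ribose 5 phosphate and full inhibition by luteolin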
* = called active by the depositor; i = inactive; ? = inconclusive; · = not tested or not shown; [ ] = dose if it differs, or a comment. Unless noted, calls follow the shape of the dose curve; as a rule, active = well fitted curve in the direction sought with a large enough effect; inconclusive = small, poorly fitted or top-dose-only effect, or another doubt; inactive = no such curve, though single readings can be large; an effect the other way counts as inactive or inconclusive. Potency is read from the fitted curve at half-maximal effect.

SMILES	ERK AVP block	GBA mod	Luciferase inh	Bst PK mod
CCCN(CCC)C[C@@H]1CCCCN1CCNC(=O)N1c2ccccc2C(=O)Nc2cccnc21	8%	·	1%	·
c1ccc2c(c1)Cn1nnnc1-2	-14%	>77	2%	>57
Cc1cc(=O)n2[nH]c(-c3ccccc3Cl)cc2n1	-8%	>77	16µM*	·
CC(C)Oc1ccc(NC(=O)Oc2ccccc2)cc1	-10%	·	13µM*	·
CCNc1ncc2nc(-c3cn(C)c4ccccc34)c(=O)n(-c3ccccc3)c2n1	?	·	0%[11.4 µM]	·
CCOC(=O)C(/C(N)=N/C(=O)Nc1ccccc1)=C(\C)O	?	·	13µM*	·
CCNc1ncc2nc(C)c(=O)n(Cc3cccc(OC)c3)c2n1	?	·	0%[11.4 µM]	·
COC(=O)[C@H](C)NC(=O)Nc1ccc(Oc2ccccc2)cc1	25µM*	>77	0%	>57
c1ccc2c(c1)Cc1cc3cc4c(cc3nc1-2)OCO4	25µM*	·	·	·
O=C(NC1CC2CCCC(C1)N2C1CC1)NC12CC3CC(CC(C3)C1)C2 (centres undefined)	-3%	10*	-32%	>57
CC(=O)N1CCN(c2ccc(NC(=O)c3ccccc3Br)cc2Cl)CC1	?	0.33*	-5%	>57
O=C(c1csnn1)N1CCC[C@@]2(CCN(c3ccccc3)C2)C1	-26%	·	1%[11.4 µM]	·
C[C@@H]1CCCN(C[C@@H](O)CN2CCCc3ccccc32)C1	-18%[11.5 µM]	·	5%[11.4 µM]	·
O=C(CSc1nc2ccccc2c(=O)[nH]1)c1cccs1	-11%	·	4%	·
Cn1c(C(=O)NCc2ccco2)cc2c(=O)[nH]c3ccccc3c21	19%	>77	0%	4.4*
CC(=O)c1cc(C)oc1C	6%	·	·	·
Brc1ccccc1-c1nnc(CSc2nnnn2-c2ccccc2)o1	-5%	·	1%	>11
Cc1cccc(-c2cc3nc4c(c(N5CCOCC5)n3n2)CCCC4)c1	-11%	>77	16µM*	?
O=C(O)/C=C(/c1ccccc1)C(F)(F)F	3%	·	-11%	·
O=C(Nc1ccc(N2CCCC2)c(Cl)c1)c1ccco1	?	·	5µM*	·
COC(=O)CCCOc1ccc(Cl)cc1Cl	20%	·	·	·
COC(=O)[C@@]1(Cc2ccc(OC)cc2)[C@H]2c3cc(C(=O)N(C)C)n(Cc4cccc5ccccc45)c3C[C@H]2CN1C(=O)c1ccccc1	3%	·	·	·
Cc1nc2c(ccc3nc(NC(=O)c4ccc5c(c4)OCCO5)sc32)s1	3%	7.4*	0.79µM*	0.29*
S=C(c1ccc(-c2cccc(Cl)c2)o1)N1CCOCC1	?	·	13µM*	·
COc1cccc(-c2nn(C)c3sc(C(=O)N4CCN(c5ccccn5)CC4)cc23)c1	7%	>77	-1%	7.3*
SMILES	ERK AVP block	GBA mod	Luciferase inh	Bst PK mod
CCCCCSc1nc2c(cnn2-c2ccccc2)c(=O)[nH]1	-4%	13*	1%	>57
O=C1c2ccccc2-c2onc3ccc(NCCCn4ccnc4)c1c23	16µM*	·	-26%	?
O=C(Oc1cc2oc(=O)c3c(c2cc1Cl)CCCC3)c1ccco1	-9%	·	-11%	·
Cc1ccc2nc(SCC(=O)Nc3cc(C)on3)[nH]c2c1	-1%	>77	-3%	>57
Clc1ccccc1-c1nc(-c2ccncc2)no1	-19%[11.5 µM]	·	-24%[11.4 µM]	·
c1ccc(COc2ccc(OCCOCCn3cncn3)cc2)cc1	-7%	>77	16µM*	·
COc1ccc(Nc2ncccc2C(=O)Nc2ccccc2)cc1	?	>77	-4%	>57
C1CCCNCC1	20%	·	·	·
Cc1ccccc1C(=O)Nc1ccccc1	24%	·	-19%	·
COc1ccccc1CNc1ncnc2ccc(-c3ccc(N(C)C)cc3)cc12	?	·	0%[2.29 µM]	·
Cc1cc2nc(-c3cccc(NC(=O)c4ccc(Br)o4)c3C)oc2cc1C	3%	·	7.9µM*	·
O=S1(=O)C=C(Sc2nc3ccccc3s2)c2ccccc21	13µM*	11*	13µM*	>57
O=C(Nc1ccc(N2CCOCC2)cc1)c1cnsn1	-4%	>77	4µM*	7.1*
COc1ccc2c3c(ccc2c1)N[C@H](C(=O)O)CC3	-7%[11.5 µM]	·	3.2µM*	·
COC(=O)C/C=C\[C@@H](C)[C@@H](CO)NS(=O)(=O)c1ccc(C)cc1	10%[11.5 µM]	·	1%[11.4 µM]	·
CCOC(=O)N1CCN(C(=O)c2ccc3c(=O)n(Cc4ccc(OC)cc4)c(=S)[nH]c3c2)CC1	32µM*	>77	0%	>57

Screens deposited in PubChem BioAssay by National Center for Advancing Translational Sciences (NCATS).
